# Compound activity as filed in PubChem BioAssay.
# An excerpt weighted towards active compounds, which were near 1.1% of everything screened.
# CaV13 FRET inh: Primary screen for inhibitors of IQ motif and Ca2+-dependent inactivation inhibitor domain binding in CACNA1D, Förster resonance energy transfer in living cells, …; inhibition, % at 12.3 µM; HEK cells, CFP/YFP FRET ICDI-IQ, plate reader, 10 min; percent FRET-ratio fall versus neutral wells; 0.098% of 340,000 active;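 active means mean replicate inhibition of at least 30% and at least 1% of replicates passing that level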;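 further: 0% = median of the neutral control wells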
# VLA-4 inh: inhibition in a human VLA-4 binding assay; AID 2557; VLA-4 expressing cells, ligand binding flow cytometry; inhibition, % (about 7 µM as worked out from the volumes in the protocol); 0.2% of 330,000 active; in the data active means inhibition above about 50%
# Granule exo inh: lytic granule exocytosis inhibition. 0.66% of 360,000 active. inhibition, % at 10 µM. TALL-104 LAMP-1 surface exposure, flow cytometry; cells stimulated with thapsigargin and PMA. AID 651702;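 active means inhibition above about 55%, limit read from the data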
# ABCB6 inh MLPCN: blocks the human ABCB6 transporter; Q9NP58; K562-ABCB6 porphyrin accumulation, flow cytometry, 1 h; hits give low values; fluorescence ratio to DMSO, % at 10 µM; 0.19% of 360,000 active;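 active means fluorescence ratio to DMSO below 75%, the collection mean minus 3 SD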;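 further: signal is porphyrin accumulated inside mitochondria; 100% equals median channel fluorescence of DMSO control wells; lower ratio means ABCB6 inhibition with less porphyrin fluorescence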
# Target sequence (Q9NP58 whole entry, looked up): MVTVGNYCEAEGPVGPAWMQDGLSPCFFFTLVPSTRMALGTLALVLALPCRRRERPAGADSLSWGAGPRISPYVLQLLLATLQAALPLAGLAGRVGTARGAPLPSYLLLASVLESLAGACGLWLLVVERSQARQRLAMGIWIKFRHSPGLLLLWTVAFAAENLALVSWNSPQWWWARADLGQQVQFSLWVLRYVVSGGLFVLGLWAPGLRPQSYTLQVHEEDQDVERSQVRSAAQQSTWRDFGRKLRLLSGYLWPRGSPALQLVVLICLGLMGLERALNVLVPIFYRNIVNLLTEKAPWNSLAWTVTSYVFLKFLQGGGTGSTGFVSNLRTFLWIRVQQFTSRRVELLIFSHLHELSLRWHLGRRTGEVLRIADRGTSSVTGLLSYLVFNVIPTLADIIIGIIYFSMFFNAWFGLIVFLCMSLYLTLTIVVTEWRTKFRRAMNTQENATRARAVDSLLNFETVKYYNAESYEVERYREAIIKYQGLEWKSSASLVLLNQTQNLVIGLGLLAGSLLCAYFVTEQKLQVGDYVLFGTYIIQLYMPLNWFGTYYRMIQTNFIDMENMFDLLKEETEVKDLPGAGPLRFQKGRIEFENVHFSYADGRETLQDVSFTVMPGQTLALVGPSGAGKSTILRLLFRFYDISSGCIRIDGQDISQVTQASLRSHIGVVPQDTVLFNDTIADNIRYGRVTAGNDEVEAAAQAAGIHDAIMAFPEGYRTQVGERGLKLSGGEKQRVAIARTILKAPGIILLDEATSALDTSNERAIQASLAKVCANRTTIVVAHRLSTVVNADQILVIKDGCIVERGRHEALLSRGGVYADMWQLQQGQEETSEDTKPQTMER
# VLA-4 mod pick: confirmation of allosteric modulators of human VLA-4 integrin; shares compounds with VLA-4 inh; AID 2813; inhibition, % at 6.7 µM; 2% of 1,300 active; U937 cells, HUTS-21 LIBS mAb binding, flow cytometry; LDV ligand present at threefold Kd; in the data active means inhibition above about 40%;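 further: 0% = ligand without compound and 100% = no ligand background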
# Active calls of the source: *; nt = not tested or not shown.
SMILES,CaV13 FRET inh,VLA-4 inh,Granule exo inh,ABCB6 inh MLPCN,VLA-4 mod pick
COC(=O)c1cc2c(c3c4cc(F)ccc4n(S(=O)(=O)c4ccccc4)c13)C(=O)N(Cc1ccc(C(F)(F)F)cc1)C2,-11.0,nt,nt,nt,nt
COC(=O)C1=C(C)N(Cc2ccccc2C(F)(F)F)C(=NCc2cc(OC)c(OC)c(OC)c2)NC1c1cccc(C(F)(F)F)c1 (stereo not given),-9.6,nt,nt,nt,nt
CCN(CC(=O)NCc1cccs1)C(=O)COc1cccc(C(F)(F)F)c1,-2.1,11.6,-2.8,92.0,nt
COc1ccc(CNC(=O)Cn2ccc3cc(S(=O)(=O)N4CCCC4)ccc32)cc1OC,-7.4,0.6,-1.4,104.0,nt
CCCN(CC(=O)Nc1ccccc1OC)C(=O)Cn1c(=O)oc2ccccc21,-7.0,nt,19.5,99.0,2.9
CNC(=S)N/N=C/c1c(C)nn(-c2cccc(Cl)c2)c1Cl,1.9,40.2,2.9,91.0,7.0
CCC(C(=O)OCC(=O)Nc1c(C)n(C)n(-c2ccccc2)c1=O)c1ccccc1 (stereo not given),-13.5,36.5,-3.8,100.0,-2.1
COC(=O)c1cc2c(c3c4cc(OC)ccc4n(S(=O)(=O)c4ccc(OC)cc4)c13)C(=O)N(C1CCCCC1)C2,-4.4,nt,nt,nt,nt
C/C(=N\NC(=O)c1ccccc1OCCOc1ccccc1)c1ccccc1F,-6.0,nt,-1.8,96.0,nt
O=c1c2[nH]c3ccc(F)cc3c2ncn1Cc1ccncc1,-5.4,3.0,-4.8,98.0,-2.3
CN1OC[C@@H]2CN(C(=O)c3ccc(C#N)cc3)[C@H](c3cccc(Br)c3)C[C@@H]21,-4.4,nt,nt,nt,nt
O=C(CN(CC1CCCO1)C(=O)c1nsc(Cl)c1Cl)NC1CCCC1 (stereo not given),2.1,57.0*,0.2,99.0,3.8
COC(=O)C1=C(C)N(C)C(=NCc2ccc(C(F)(F)F)cc2)NC1c1ccc(Cl)cc1 (stereo not given),-10.7,nt,nt,nt,nt
COc1ccccc1N1CCN(Cc2nc(-c3ccc(F)cc3)oc2C)CC1,9.1,51.6*,2.5,98.0,-6.7
CC(=O)Nc1ccc(/C=C(\C#N)C(N)=O)cc1,-19.6,-0.5,12.8,100.0,0.0
O=C(N[C@@H](Cc1cccnc1)C(=O)N1CCC[C@H]1C(=O)NCc1ccccc1)c1ccc(Cl)cc1Cl,-11.4,nt,nt,nt,nt
CN1C(=O)C(C)(C)c2cc(S(=O)(=O)NCCc3ccc(Cl)cc3)ccc21,-1.8,-7.2,7.9,101.0,-4.9
COc1ccc(CNC(=O)C(C)OC(=O)CO/N=C(\C)c2ccc3c(c2)OCO3)cc1 (stereo not given),-5.5,10.9,-1.7,92.0,nt
COC(=O)C1=C(C)N(Cc2cccc(C(F)(F)F)c2)C(=NCc2cc(OC)c(OC)c(OC)c2)NC1c1ccc(Cl)cc1 (stereo not given),-3.8,nt,nt,nt,nt
C=CCNC(=O)c1cc2c(=O)n3cc(C)ccc3nc2nc1NCC1CCCO1 (stereo not given),nt,17.5,nt,nt,nt
COc1cc2c(cc1OC)C(c1cc(OC)c(OC)cc1[N+](=O)[O-])N(C(C)=O)CC2 (stereo not given),-14.2,41.0,-9.3,97.0,-6.9
Cc1cc(C)nc(-n2ncc3c2CC(C)CC3=O)n1 (stereo not given),-5.1,-7.9,1.4,100.0,11.0
COc1cc(C(=O)NN=C2c3ccccc3-c3ccccc32)cc(OC)c1OC,-11.9,nt,nt,nt,nt
COC(=O)[C@]12C[C@H](CC(=O)NCCc3ccccc3OC)C(=O)N(CCC3=CCCCC3)C1=C[C@H](C(C)(C)C)O[C@@H]2C,-4.5,nt,nt,nt,nt
COc1cccc(C(C(=O)NC2CCCCC2)N(C(=O)Cc2cccs2)c2ccc(-n3cnnn3)c(OC)c2)c1 (stereo not given),-4.1,54.0*,-5.1,102.0,-3.5
SMILES,CaV13 FRET inh,VLA-4 inh,Granule exo inh,ABCB6 inh MLPCN,VLA-4 mod pick
Nc1[nH]c(C(=O)c2ccc(Br)cc2)c(-c2ccccc2)c1C(=O)NCCc1c[nH]c2ccccc12,-21.9,nt,nt,nt,nt
COc1ccc(-c2cc(C(=O)N3CCN(c4ccccn4)CC3)c3ccccc3n2)cc1,-5.2,1.2,-0.7,101.0,nt
CCOC(=O)C1=C(C)C2C3C(=O)N(c4ccccc4C)C(=O)C3C1(C)C1C(=O)N(c3ccccc3C)C(=O)C21 (stereo not given),-2.5,17.6,-2.3,104.0,nt
Cc1c(NC(=O)CCC(=O)N2CCCCC2)c(=O)n(-c2ccccc2)n1C,-1.6,18.6,-2.8,91.0,2.4
O=C(COC(=O)c1ccc2c(c1)OCO2)NCc1ccc2c(c1)OCO2,-6.0,3.4,2.2,98.0,nt
O=c1c2[nH]c3ccccc3c2ncn1CCCn1ccnc1,-5.8,-9.6,-7.9,101.0,nt
Cc1ccc(NC(=O)c2cc(S(=O)(=O)N3CCCCC3)ccc2N2CCOCC2)cc1S(=O)(=O)N(C)C,-17.4,nt,-2.0,95.0,-0.1
COc1ccc(CCNC(=O)c2cc3c(=O)n4cccc(C)c4nc3n(Cc3ccco3)c2=N)cc1OC,-12.4,-6.7,33.2,93.0,nt
COc1ccc(S(=O)(=O)Nc2c(F)cccc2F)cc1,-36.9,23.1,0.0,98.0,1.2
O=C(N=C1SC2CS(=O)(=O)CC2N1c1ccc(OC(F)(F)F)cc1)C1CC1 (stereo not given),-7.0,18.3,-3.2,99.0,nt
COc1cc(C(=O)OCC(=O)Nc2c(F)c(F)c(F)c(F)c2F)cc(OC)c1OC,nt,-9.6,0.3,101.0,0.0
COC(=O)N1C[C@@H]2Oc3nccnc3O[C@@H]2C[C@@H]1c1ccccc1Br,-3.5,nt,nt,nt,nt
COc1ccccc1NC(=O)Cn1c(=O)oc2ccccc21,-7.2,-2.9,1.6,96.0,nt
Cc1ccc2c(c1)CCCO[C@]21O[C@H](CCO)C[C@H](O)[C@H]1O,-11.5,nt,-2.9,93.0,nt
Cc1ccc(NC(=O)c2cc(S(=O)(=O)N(C)C)ccc2N2CCCC2)cc1S(=O)(=O)N(C)C,-6.0,2.1,9.1,96.0,nt
COc1cccc(-c2cc(=O)c3cc(NC(=O)c4ccc(Cl)cc4)ccc3[nH]2)c1,3.5,50.1*,1.7,101.0,-2.1
CSc1ccccc1C(=O)C1CCCN(S(=O)(=O)N(C)C)C1 (stereo not given),5.4,51.5*,-1.6,92.0,-10.4
O=C(Nc1ccccc1Cl)c1cc(S(=O)(=O)N2CCCCC2)ccc1N1CCOCC1,-5.2,-9.5,5.4,94.0,5.4
CC1CN(C(=O)CCC(=O)NCCc2ccccc2)c2ccccc2O1 (stereo not given),-6.1,-0.7,-2.7,95.0,nt
NS(=O)(=O)c1ccc(Oc2ccc(S(N)(=O)=O)cc2)cc1,-5.0,-5.9,-1.5,94.0,nt
O=C1/C(=C\c2ccc(O)cc2)SC(=S)N1Cc1ccccc1,-163.3,-220.3,0.8,125.0,nt
COc1ccc(S(=O)(=O)N2CCCC(C(=O)NCc3cccnc3)C2)cc1OC (stereo not given),-2.8,50.5*,3.2,95.0,2.0
CCCCCCCCN1C(=O)[C@@H](CC(=O)NCCCOCCCC)C[C@@]2(C(=O)OC)C1=C[C@H](C(C)(C)C)O[C@@H]2C,-8.7,nt,nt,nt,nt
COc1cc2c(cc1OC)[N+]([O-])=C(c1ccccc1)C2=O,-4.7,nt,nt,nt,nt
CN(C)C(=O)N1CCN(C(=O)[C@H](CCc2ccccc2)NC(=O)[C@H]2O[C@@H](n3cnc4c(N)ncnc43)[C@H](O)[C@@H]2O)CC1,-2.1,nt,nt,nt,nt
